Source: the OligoGym collection

molecular target: INO80C; assay: pooled miR-30 sensor sort-seq; sequence = guide strand; details: shRNA
Also: reference of the scale not given here.

Row | Sequence | sensor-assay potency score (higher = more potent)
1 | TTGCTGTTCCGGACTATTCCGG | -0.701
2 | TACTGAAGTAGTTAGGATCGTT | 0.332
3 | TTACTTGAGGCAACAACTGAAG | -0.863
4 | ATTTGTTTCAGGTTCTTCCAGG | -0.776
5 | TATAATTTAATTCAGCAGGAAA | -1.3
6 | TTCAATGGTGCTGAACCGCAGT | -0.122
7 | TTTACTTGAGGCAACAACTGAA | 0.108
8 | TTTTGAAACAGCTTTCCACTTC | 0.164
9 | TGTAGTTGGCAAGCAGACCTGA | -0.0597
10 | TGAAACATCAGAATACTTCTTA | 1.15
11 | TTGGAGGGAAAACACACACTAA | -1.27
12 | TTCTGTTCTTCTTGCCAGCTAC | -0.723

molecular target: INPP5F; assay: as above; details: shRNA

Row | Sequence | sensor-assay potency score (higher = more potent)
13 | TTACTTTATCAACTTCATCATC | -1.34
14 | TAGACTTAGTCGTTGATACTGG | -0.136
15 | TACCAAGTTAATAATAACCTGT | -0.241
16 | TTCTTTGTATCTGTAGTGCAGT | -0.359
17 | TTGGGTAATACTAGCAACCTGG | -0.472
18 | TTCACTTCTGTCCAGCCGCGGT | -1.35
19 | TTAGTGTCTGAACATTCTCAAA | -1.6
20 | TAATCTTCTCTCTTCCTGCCTG | 0.168
21 | TTGCTTGGTGATCTGCAGCATC | -0.92
